Data taken from PubChem BioAssay AID1851 (National Center for Advancing Translational Sciences (NCATS), 2009).
Values joined by “and” are separate entries in the source; they are usually repeats but may differ in a detail not shown here. Equal values may be shown once. The whole screen tested about 16,000 compounds, of which about 5,100 (32%) were called active. Another 25% or so got no clear call; they are omitted. Some of the results follow. Unmarked numbers belong to inactive results. Calls follow the shape of the dose curve; as a rule, active = well fitted curve in the direction sought with a large enough effect; inconclusive = small, poorly fitted or top-dose-only effect, or effect the other way; inactive = no such curve, though single readings can be large or run the other way.

Each compound was assayed against Cytochrome P450 3A4 (Homo sapiens) (UniProt P08684) (assay: Cytochrome panel assay with activity outcomes). Settings: recombinant CYP, pro-luciferin dealkylation, luminescence, p450-cyp3a4; series mostly up to 57.1 µM.
% is scaled to controls: 0 for no effect and ±100 for the full control effect.

Chain of Cytochrome P450 3A4 (Homo sapiens) (P08684 whole entry, looked up): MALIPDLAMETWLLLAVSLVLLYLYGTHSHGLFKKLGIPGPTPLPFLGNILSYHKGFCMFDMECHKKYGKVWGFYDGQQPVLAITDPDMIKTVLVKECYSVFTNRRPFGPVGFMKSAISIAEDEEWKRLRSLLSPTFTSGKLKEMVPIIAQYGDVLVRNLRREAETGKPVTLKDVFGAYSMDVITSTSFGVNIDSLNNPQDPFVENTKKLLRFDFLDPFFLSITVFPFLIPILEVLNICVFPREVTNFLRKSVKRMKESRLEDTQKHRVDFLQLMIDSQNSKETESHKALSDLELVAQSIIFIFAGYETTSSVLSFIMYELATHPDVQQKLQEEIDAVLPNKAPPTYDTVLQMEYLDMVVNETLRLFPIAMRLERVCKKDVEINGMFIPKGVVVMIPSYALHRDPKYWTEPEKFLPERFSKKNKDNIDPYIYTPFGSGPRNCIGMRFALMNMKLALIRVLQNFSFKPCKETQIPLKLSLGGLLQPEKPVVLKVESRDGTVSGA

SMILES	activity, negative = inhibition	AC50
Cc1ccc(NC(=O)c2ccc(NCC3CCCO3)c([N+](=O)[O-])c2)cc1Cl (stereo not given)	-6.83% [at 11.4 µM]	–
O=C(CCNC(=O)Cn1cnc2ccccc2c1=O)NCC1COc2ccccc2O1 (stereo not given)	5.27% [at 2.29 µM]	–
OC(COCC1COc2ccccc2O1)CN1CCN(c2ccccc2F)CC1 (stereo not given)	–	inactive
COc1ccc(-c2nnc(SCc3cccc(C)c3)n2N)cc1	–	10 µM (active)
CCn1nc(C(=O)Nc2ccccc2C)c(Cl)c1Cl	–	inactive
O=C(c1cnccn1)N1CCC2(CCCN(c3cccc(-c4ccccc4)c3)C2)CC1	–	2 µM (active)
CC(=O)Nc1ccc(C(=O)NNC(=O)CCc2ccccc2)cc1	–	inactive
C=C[C@@]1(C)CC(=O)[C@@]2(O)[C@@]3(C)[C@@H](O)CCC(C)(C)[C@@H]3[C@H](OC(=O)CCN(C)C)[C@H](OC(C)=O)[C@@]2(C)O1	–	2.51 µM (active)
Cc1cc(C)cc(N(C(=O)c2ccccn2)C(C(=O)NC2CCCCC2)c2cccs2)c1 (stereo not given)	–	5.01 µM (active)
CCn1c(SCC(=O)N2CCOCC2)nc2oc3c(Cl)cc(Cl)cc3c(=O)c2c1=O	–	11.2 µM (active)
NC1=NC2(CCCCC2)N=C(Nc2ccc(F)cc2F)N1	–	inactive
O=C(c1cnccn1)N1CCC[C@@]2(CCN(Cc3cc(C(F)(F)F)cc(C(F)(F)F)c3)C2)C1	–	7.94 µM (active)
Cc1ccc(-c2nn3c(C)nnc3c3ccccc23)cc1S(=O)(=O)NCCN1CCOCC1	–	8.91 µM (active)
OC[C@@H]1O[C@H](O)[C@@H](Cl)[C@H](O)[C@@H]1O	–	inactive
O=C(NC(=S)N(CCCCO)C1CCCCC1)c1sc2ccccc2c1Cl	–	3.16 µM (active)
COc1ccccc1CCn1c(=O)c(-c2ccc(Cl)cc2)nc2cncnc21	–	3.98 µM (active)
CC(C)(C)OC(=O)[C@H]([C@@H]1N[C@@H](C(=O)O)C(C)(C)S1)N1C(=O)c2ccccc2C1=O	-8.52% [at 11.4 µM]	–
CC1(C)Cc2c(sc3nc(SCC(=O)NCc4ccccc4)n(-c4ccccc4)c(=O)c23)CS1	–	3.55 µM (active)
O[C@H](CCCN1CCN(c2ncc(F)cn2)CC1)c1ccc(F)cc1	–	inactive
CCOC(=O)c1c(NC(=O)CCc2ccc(CC)o2)sc(C)c1C	–	12.6 µM (active)

SMILES	activity, negative = inhibition	AC50
N=C(N)N1CCc2ccccc2C1	–	inactive
COC(=O)c1ccc(C23CC2(C(NP(=O)(c2ccccc2)c2ccccc2)c2ccccc2)C3)cc1 (stereo not given)	–	3.16 µM (active)
CCNc1ncc2nc(CCc3ccccc3)c(=O)n(C3CC3)c2n1	–	15.8 µM (active)
CC(C)Oc1ccc(/C(O)=C2/C(=O)C(=O)N(Cc3cccnc3)C2c2ccco2)cc1 (stereo not given)	–	14.1 µM (active)
CCOC(=O)C1C(=O)NC(C)C1c1ccccc1 (stereo not given)	1.56% [at 2.29 µM]	–
COc1cnc(SCc2ccc(Cl)cc2)nc1Cl	–	inactive
COCCn1c(=O)c(-c2cc(F)cc(F)c2)nc2cnc(Oc3ccc(OC)cc3)nc21	–	3.16 µM (active)
O=C(c1cccc(F)c1)N1CCC2(CCCN(c3ncccn3)C2)CC1	–	inactive
CCCCOC(=O)c1ccc(O)cc1	-25.7% [at 25.6 µM]	–
Cc1cc(C2(c3cc(C)c(O)c(C(=O)O)c3)OS(=O)(=O)c3ccccc32)cc(C(=O)O)c1O	5.57% [at 11.4 µM]	–
Cc1ccccc1NC(=O)Cn1cnc2c1c(=O)n(C)c(=O)n2C	–	inactive
C=CCn1c(SCc2ccc(C(=O)Nc3ccccc3)cc2)nnc1-c1ccccc1	–	4.47 µM (active)
CCOc1nc(N2CCCCC2)nc(-n2cc(-c3ccccc3)nn2)n1	–	15.8 µM (active)
COCCn1c(C)cc2c(c1=O)C(c1ccccc1F)C(C#N)=C(N)O2 (stereo not given)	–	5.62 µM (active)
CS(=O)(=O)Nc1cccc(-c2cc(NCc3cccs3)ncn2)c1	–	15.8 µM (active)
CCN1C(=O)C(CC(=O)Nc2ccc(OC)cc2)N(Cc2cccnc2)C1=S (stereo not given)	–	11.2 µM (active)
COc1ccc(NC(=S)N2CCN(C/C=C/c3ccccc3)CC2)cc1OC	–	17.8 µM (active)
CCCCCSc1nnc(C)c(=O)[nH]1	–	inactive
CCCCNC(=O)C(=O)NC(C)CCc1ccccc1 (stereo not given)	–	inactive
CCN1C(=O)[C@H]2[C@H]3[C@H](O)[C@H](O)C/C(=N/OC[C@@H](O)COCc4ccco4)[C@@H]3CC[C@@H]2C1=O	-23.4% [at 11.4 µM] and -18.4% [at 11.4 µM]	–

SMILES	activity, negative = inhibition	AC50
O=S(=O)(c1ccccc1)c1cnc(-c2cccnc2)nc1-c1ccc(Cl)cc1Cl	–	2.82 µM (active)
Cc1ccc(-c2nn3c(C)nnc3c3ccccc23)cc1S(=O)(=O)NCc1ccccc1	–	inactive
Fc1ccc(-c2cnc(-c3cccs3)o2)cc1	–	inactive
Clc1ccc(-n2nnnc2CN2CCOCC2)cc1	–	inactive
Cn1c(SCC(=O)Nc2ccccc2)nc(O)cc1=O	–	3.55 µM (active)
O[C@@H]1[C@@H](OCc2ccccc2)OC[C@H](O)[C@@H]1O	-2.87% [at 11.4 µM]	–
NC(N)=NC[C@@H]1COC2(CCCCC2)O1	-1.52% [at 25.6 µM]	–
NC(N)=N/N=C(\c1ccc(Cl)cc1)C1CC1	-13.1% [at 11.4 µM]	–
CC(=C/c1ccccc1)/C=N/n1cnnc1	–	12.6 µM (active)
CCCCc1cc(=O)oc2cc(OCC(=O)N(CC)CC)ccc12	–	inactive
Cc1ccc(-c2[nH]n3c(=O)c4c(nc3c2C)CCCC4)cc1	–	8.91 µM (active)
O=C(c1ccco1)N1CCC[C@@]2(CCN(C(c3ccccc3)c3ccccc3)C2)C1	–	12.6 µM (active)
CC(=O)c1ccc(OC(=O)C2c3ccccc3Oc3ccccc32)cc1	10.9% [at 2.29 µM]	–
Cc1cc(Cl)ccc1OCCCC(=O)N1CCN(C)CC1	–	12.6 µM (active)
Cc1cc(C(F)F)n2nc(C(=O)Nc3cccnc3Cl)nc2n1	2.46% [at 2.29 µM]	–
O=S(=O)(c1ccc(F)cc1)N1CC2CCCN2c2ccc(C(F)(F)F)cc21 (stereo not given)	–	6.31 µM (active)
O=C(Nc1cccc(C(F)(F)F)c1)c1ccc(Cn2cc(Br)cn2)o1	-0.795% [at 2.29 µM]	–
Cc1noc(C)c1-c1cc(N(C)Cc2ccco2)ncn1	–	inactive
S=C(NCCSCc1c(Cl)cccc1Cl)Nc1ccccc1	–	7.08 µM (active)
O=c1[nH]c(=O)c2nc3ccccc3nc2[nH]1	–	inactive
